Results reported in PubChem BioAssay AID652115 (Broad Institute, 2013).
Hit rate of the full screen: of about 330,000 compounds, about 3,800 (1.2%) were called active. The sample as a whole holds a higher share of actives than the screen did. Values without a mark were called inactive. No stated cut-off is given here; in the data, active means inhibition above about 15%; inconclusive means no clear call, values can overlap the other calls; inactive means below that.

What follows are molecules tested against NAD-dependent protein deacylase sirtuin-5, mitochondrial (Homo sapiens) (UniProt Q9NXA8) (assay: SIRT5 desuccinylase inhibitors, primary screen, biochemical, fluorescence imaging, single point, set 5 (AID 652115)). Conditions: Purified SirT5, succinyl-peptide AMC, trypsin-coupled fluorescence; at 15 µM; active compounds read high.
NAD-dependent protein deacylase sirtuin-5, mitochondrial (Homo sapiens), sequence (Q9NXA8 whole entry, looked up): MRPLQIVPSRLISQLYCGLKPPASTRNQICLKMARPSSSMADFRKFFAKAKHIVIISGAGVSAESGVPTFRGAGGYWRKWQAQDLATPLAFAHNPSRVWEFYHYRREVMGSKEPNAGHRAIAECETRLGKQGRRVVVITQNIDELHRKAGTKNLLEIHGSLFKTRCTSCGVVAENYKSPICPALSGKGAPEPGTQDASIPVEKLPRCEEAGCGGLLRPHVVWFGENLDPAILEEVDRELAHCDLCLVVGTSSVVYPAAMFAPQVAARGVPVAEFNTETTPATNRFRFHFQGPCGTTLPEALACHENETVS
For `CC(=O)Nc1ccc(CNc2nc(NCCN(C)C)nc3cc(-c4ccccc4)sc23)cc1`, the inhibition was 2.52%. Work on `C[C@@H]1CN([C@H](C)CO)S(=O)(=O)c2ccc(C3=CCCC3)cc2O[C@H]1CN(C)C(=O)Nc1ccc2c(c1)OCO2` yielded an inhibition of 7.25%. For `C[C@@H]1CN([C@@H](C)CO)C(=O)Cc2cc(NC(=O)Nc3cccc4ccccc34)ccc2O[C@H]1CN(C)CC1CCCCC1`, the inhibition was -4.93%. `COc1cccc(S(=O)(=O)N[C@@H]2C=C[C@H](CC(=O)NC3CCC3)O[C@@H]2CO)c1` showed an inhibition of -3.76%. `Cc1cccc(OCCC(=O)Nc2ccccc2C(N)=O)c1` showed an inhibition of -1.74%. Work on `O=C(C[C@@H]1CC[C@H]2[C@@H](COC[C@@H](O)CN2S(=O)(=O)c2cccc(Cl)c2)O1)N1CCCCC1` yielded an inhibition of 1.52%. In the case of `CN1[C@@H]2c3ccc(-c4cccc(F)c4)c(=O)n3C[C@@H]2[C@@H](CO)[C@@H]1C(=O)NC1CCC1`, the inhibition is reported as 1.95%. In the case of `O=C(NCC[C@@H]1CC[C@@H](NS(=O)(=O)c2cccc(F)c2)[C@H](CO)O1)C1CC1`, the inhibition is reported as -0.786%. Molecule `CN1c2ccc(C3=CCCCC3)cc2[C@@H]2[C@@H](CCN2S(=O)(=O)c2ccccc2F)[C@H]1CO` has an inhibition of 3.11%. For `C[C@@H]1CN([C@H](C)CO)C(=O)c2cc(NS(=O)(=O)c3cccs3)ccc2O[C@@H](C)CCCCO[C@H]1CN(C)Cc1ccc(C(F)(F)F)cc1`, the inhibition was 13.1%. Molecule `COc1ccc2c3c([nH]c2c1)[C@H](CO)N(C(=O)NC1CCCC1)CC31CN(C(=O)Nc2cccc(F)c2)C1` has an inhibition of 5.32%. `O=C(C[C@@H]1C[C@H]2c3cc(NS(=O)(=O)c4ccc(F)cc4)ccc3O[C@H]2[C@H](CO)O1)NCCc1ccccc1` showed an inhibition of 1.01%. `O=C(C[C@H]1CC[C@@H](NC(=O)Cc2cccnc2)[C@H](CO)O1)Nc1ccc(-c2ccccc2)cc1` showed an inhibition of 4.12%. Work on `COCC#Cc1ccc([C@H]2[C@@H](CO)N3C(=O)CN(C(=O)C4CCCC4)C[C@@H]23)cc1` yielded an inhibition of 0.614%. Molecule `CCCC(=O)N1CC2(C1)CN(C(=O)Nc1cccc(F)c1)[C@@H](CO)c1c2c2ccc(OC)cc2n1C` has an inhibition of 7.29%. In the case of `CCc1nnc(NC(=O)CCC(=O)N2CCN(c3cc(C)ccc3C)CC2)s1`, the inhibition is reported as 18.5% (active). In the case of `COCC(=O)N1CC(=O)N2[C@H](CO)[C@@H](c3ccc(C#CC4CCCCC4)cc3)[C@@H]2C1`, the inhibition is reported as -3.9%. `O=S(=O)(c1ccccc1F)N1[C@@H]2CNC[C@H]1C2c1ccc(-c2cncnc2)cc1` (some centres not stated) showed an inhibition of -2.66%. With `Cc1noc(C)c1/C=N/Nc1ccc2ccccc2n1` the inhibition was -4.8%. `O=C(N/N=C/c1ccco1)c1csc2c1CCCC2` was tested, and the inhibition was 15.8% (active). `Cc1csc(NC(=O)c2ccc(-c3ccc(Cl)cc3Cl)o2)n1` was tested, and the inhibition was -0.507%. In the case of `CCCNC(=O)Nc1ccc2c(c1)C(=O)N(C)[C@H]1CC[C@H](CC(=O)NCC3CCCCC3)O[C@@H]1CO2`, the inhibition is reported as 31.7% (active). With `C[C@H]1CN([C@@H](C)CO)C(=O)Cc2cc(NS(=O)(=O)c3ccccc3)ccc2O[C@H]1CN(C)Cc1ccc(C(=O)Nc2ccccc2N)cc1` the inhibition was 18.7% (active). Work on `CCC(=O)Nc1ccc2c(c1)C(=O)N(C)[C@H]1CC[C@H](CC(=O)NCCOC)O[C@@H]1CO2` yielded an inhibition of 2.38%. In the case of `Cc1ccc(S(=O)(=O)N(C)C[C@@H]2OCCCC[C@@H](C)Oc3ccc(NS(=O)(=O)c4ccc(F)cc4)cc3C(=O)N([C@H](C)CO)C[C@H]2C)cc1`, the inhibition is reported as 19.9% (active). Work on `CCCNC(=O)N[C@@H]1C=C[C@H](CC(=O)NC2CCC2)O[C@H]1CO` yielded an inhibition of -0.778%. In the case of `Cc1sc(NC(=O)c2ccc3ncsc3c2)c(C(N)=O)c1C`, the inhibition is reported as -6.86%. `COc1ccc(CN(C)C[C@@H]2OCCCC[C@H](C)Oc3ccc(NS(=O)(=O)c4ccc(F)cc4)cc3C(=O)N([C@H](C)CO)C[C@H]2C)cc1` showed an inhibition of -3.51%. With `C[C@@H]1CN([C@H](C)CO)S(=O)(=O)c2ccc(/C=C/c3ccccc3)cc2O[C@@H]1CN(C)C(=O)Nc1ccc(F)cc1` the inhibition was 0.2%. `CCN(CC(=O)NC1CCS(=O)(=O)C1)S(=O)(=O)c1ccccc1` (configuration not stated) was tested, and the inhibition was 20.8% (active). `C[C@H](CO)N1C[C@H](C)[C@@H](CN(C)C)Oc2ncc(-c3cccc(F)c3)cc2C1=O` gave an inhibition of -1.97%. Molecule `O=C(C=CC(=O)Nc1ccc(F)cc1F)Nc1ccc(F)cc1F` has an inhibition of 2.61%. With `O=[N+]([O-])c1ccc2c(c1)Nc1nc3ccccc3nc1N2` the inhibition was 1.03%. Work on `COc1ccc(CN(C)C[C@H]2Oc3c(NS(=O)(=O)c4ccc(C)cc4)cccc3C(=O)N([C@@H](C)CO)C[C@@H]2C)cc1` yielded an inhibition of -2.22%. With `C[C@H](CO)N1C[C@H](C)[C@H](CN(C)CC2CCCCC2)OCCCC[C@H](C)Oc2ccc(NC(=O)c3ccncc3)cc2C1=O` the inhibition was 2.1%. `COc1ccc2c3c(n(C)c2c1)[C@@H](CO)N(Cc1ccncc1)CC31CN(C(=O)C2CCC2)C1` gave an inhibition of 2.18%. `Cc1ccc(SCC(=O)Nc2nncs2)cc1` showed an inhibition of -2.47%.
